Pf Dd2 inh – inhibitors of Plasmodium falciparum Dd2 growth | Potency, µM (titrated, usually from 28.9 µM), for the others: at the highest dose activity, negative = inhibition, usual class: inhibitors | AID 1347417 | P. falciparum Dd2 growth, SYBR Green, 72 h | 4.3% of 120,000 active; active = well fitted inhibition curve with a large enough effect;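 note: plate controls were DMSO vehicle for no effect and reference drug for full effect; nearly all actives have a fitted effect of over 65% in size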
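Infected erythrocytes (Dd2, 0.3% parasitemia, 2.5% hematocrit final) are added to compound in RPMI-1640/Albumax II medium, grown 72 h at 37C in low oxygen, then lysed with saponin/Triton-X containing SYBR Green and read by fluorescence.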
* = called active by the depositor; [ ] = dose if it differs, or a comment. The entries come from a sample that favours hits as a whole. Potency is the fitted concentration of half-maximal effect.

Screening COc1ccc(Cl)cc1-c1ccc2c(c1)C(=O)N1CCN(C(=O)C3CCCCC3)C[C@@H]1C(=O)N2 returned Pf Dd2 inh inactive.
COc1ccc(N2Cc3c(NCCc4ccc(Cl)cc4)ncnc3N(C)CC2=O)cc1 was read as Pf Dd2 inh inactive.
For CCCCNC(=O)CCc1c(C)nc2c(c(C)nn2-c2ccccc2)c1C the results were Pf Dd2 inh -22.6%.
Screening COc1ccc(C(=O)c2sc(Nc3cc(Cl)ccc3C)nc2N)cc1OC returned Pf Dd2 inh 53.5%.
`CCC(=O)N1CCc2cc(Br)cc(S(=O)(=O)NCCc3ccccc3Cl)c21` gave Pf Dd2 inh -21.7%.
`Cc1ccc(-c2c(C(=O)N3CCN(c4cccc(C)c4)C(C)C3)oc(=O)c3ccccc23)cc1` (stereo not drawn) gave Pf Dd2 inh 4.47µM*.
`CN(C)c1ccc(CN2CC[C@H](c3nc4cc(Cl)ccc4o3)C2)cc1` gave Pf Dd2 inh inactive.
CN1C(=O)c2ccccc2Sc2ccc(NC(=O)NCc3ccc(Cl)cc3)cc21 was read as Pf Dd2 inh -27.2%.
For CCOC(=O)c1nc(Nc2ccccc2OC)c2ccccc2n1 the results were Pf Dd2 inh 39.0%.
`O[C@H]1CC[C@@H](Cc2cc(COc3ccccc3)on2)O[C@@H]1CNCc1cccc(Cl)c1` gave Pf Dd2 inh 1.26µM*.
Cc1ccc(-n2ncc(C(=O)N3CCN(c4ccccn4)CC3)c2C2CCN(C(=O)OC(C)(C)C)CC2)cc1C was read as Pf Dd2 inh 35.6%.
Screening Cc1cc(C(=O)NCc2ccc(F)cc2)c2c(C3CCNC3)noc2n1 (stereo not drawn) returned Pf Dd2 inh 14.9%.
COc1ccc(Cl)cc1C(=O)Nc1ccc(-c2nnc3n2CCCCC3)cc1 was read as Pf Dd2 inh 3.7%.
For COc1ccc(NC(=O)N2C[C@@H](F)C[C@H]2C(=O)N2CCCCC2)c(OC)c1 the results were Pf Dd2 inh 49.9%.
For Cc1ccc(C)c(NC(=O)C2CCN(c3ncnc4c3nc3n4CCCCC3)CC2)c1 the results were Pf Dd2 inh 14.6%.
Cc1sc2cc(C(=O)NC(C)C)[nH]c2c1CN1CCCCC1 was read as Pf Dd2 inh inactive.
For COCCN(C)C(=O)c1cn(C2CN(C(=O)NCc3ccc(C)cc3)C2)nn1 the results were Pf Dd2 inh 28.2%.
For Cc1nc(-c2cccc(Cl)c2)n(CC(=O)NC(C)C)c(=O)c1CCO the results were Pf Dd2 inh -12.5%.
O=C(NC1CCCCCC1)C1CC(=O)N(c2n[nH]c3cccc(F)c23)C1 (stereo not drawn) was read as Pf Dd2 inh -5.5%.
O=C(NCc1ccc(N2CCCCC2)cc1)c1cnc(-c2ccccc2)nc1-c1ccncc1 was read as Pf Dd2 inh -11.5%.
For CC(=O)c1sc2c(c1C)c(=O)n(-c1ccc(Cl)cc1)c(=O)n2Cc1cc(=O)n2cc(Cl)ccc2n1 the results were Pf Dd2 inh 1.26µM*.
For CCCNC(=O)N1CCC(N2CC(OCC3CC3)C23CCCCC3)CC1 (stereo not drawn) the results were Pf Dd2 inh 8.91µM*.
Screening Cc1nc2c(c(-c3ccc(O)cc3)n1)CN(Cc1cccc3ccccc13)CCC2 returned Pf Dd2 inh 12.6µM*.
`O=C1CCN(S(=O)(=O)c2ccccc2)CCCN(C(=O)c2cc3ccccc3[nH]2)CCN1` gave Pf Dd2 inh -25.9%.
COc1cc(OC)cc(-c2cc3nc(C)c(CCC(=O)Nc4ccccc4OC)c(C)n3n2)c1 was read as Pf Dd2 inh inactive.
For NC(=O)Cc1c[nH]c2ncc(-c3ccc(F)cc3)cc12 the results were Pf Dd2 inh inactive.
`CC1(C(=O)O)CCN(C(=O)c2ccc3c(c2)OCO3)CC1` gave Pf Dd2 inh -8.1%.
Cc1cnc(CC2CCN(C(=O)C3CCOC3)CC2)n1Cc1ccc(F)cc1 (stereo not drawn) was read as Pf Dd2 inh -2.6%.
For CN1C(=O)C2(CCN(C(=O)c3cccc(F)c3)C2)c2ccccc21 (stereo not drawn) the results were Pf Dd2 inh inactive.
Screening COc1ccc(C(=O)N2CCc3nnc([C@@H]4C[C@@H](O)CN4C)n3CC2)cn1 returned Pf Dd2 inh -1.9%.
For CN(Cc1ccccc1)C(=O)CCc1ccnc(N2CCOCC2)c1 the results were Pf Dd2 inh 10.4%.
For CCOC(=O)C1=C(CN2CCN(c3cc(C)ccc3C)CC2)NC(=O)NC1c1ccc(Cl)cc1 (stereo not drawn) the results were Pf Dd2 inh 10µM*.
`CN(Cc1ccc2nonc2c1)C(C(=O)O)c1ccc(-c2ccn[nH]2)cc1` (stereo not drawn) gave Pf Dd2 inh 0.5%.
`CC1=C[C@@H](CNC(=O)CCCC(=O)O)[C@H](C(C)C)C[C@H]1Cc1nc2ccccc2[nH]1` gave Pf Dd2 inh -19.2%[44.1 µM].
CCCn1cc2c3c(cccc31)CN(C(=O)c1ccc(OC)cc1)CC2 was read as Pf Dd2 inh inactive.
For O=[S+]1([O-])NC2(CCN(CC3CCCCC3)C2)CNc2ccccc21 (stereo not drawn) the results were Pf Dd2 inh -10.8%.
CCOc1ccccc1NC(=O)c1c(NCc2sccc2C)sc2c1CCCCC2 was read as Pf Dd2 inh 12.6µM*.
For CC(C)(C)OC(=O)N1CCC(c2c(C(=O)N3CCN(c4ccccc4F)CC3)cnn2-c2ccccc2Cl)CC1 the results were Pf Dd2 inh 12.6µM*.
`CNC(=O)C1(N2CCC[C@H]2C(=O)NCCc2ccccn2)CCCCC1` gave Pf Dd2 inh -1.2%[44.1 µM].
`Cc1nn(C)c(C)c1S(=O)(=O)N(CC(=O)NCCc1ccc(Cl)cc1)c1ccc(C(C)C)cc1` gave Pf Dd2 inh 11.2µM*.
Screening Cc1ccc(C(=O)N(C)C2CCCc3ccccc32)cc1 (stereo not drawn) returned Pf Dd2 inh inactive.
`O=C(NCc1cccnc1)c1ccc(-c2ccc(N3CCSCC3)nc2)cc1` gave Pf Dd2 inh inactive.
`CCOC(=O)C1(Cc2cccc(OC)c2)CCCN(Cc2cnc[nH]2)C1` (stereo not drawn) gave Pf Dd2 inh inactive.
COc1ccc(C2=CC(c3ccccc3F)n3ncc(C(=O)Nc4ccc(C)cc4)c3N2)cc1 (stereo not drawn) was read as Pf Dd2 inh 7.94µM*.
`CC(C)c1noc([C@@H]2C[C@@H](O)CN2Cc2ccc(S(C)(=O)=O)cc2)n1` gave Pf Dd2 inh -11.8%[44.1 µM].
For O=C(CCN1CCCCO1)N1CCCC(N2CCN(c3ccccc3)CC2)C1 (stereo not drawn) the results were Pf Dd2 inh -6.1%.
For COc1ccc(NC(=O)c2c(C)oc3ccc(O)c(CN4CCCCCC4)c23)cc1Cl the results were Pf Dd2 inh 0.355µM*.
`Cc1cccc(Cn2cc(S(=O)(=O)c3cccc(C)c3)c(=O)c3cc(F)c(N4CCOCC4)cc32)c1` gave Pf Dd2 inh -0.5%.
Screening CCc1nn(-c2ccc(F)cc2)c(Oc2ccccc2)c1CCC(=O)N1CCCC1 returned Pf Dd2 inh inactive.
`CCNC(=O)NCCc1ncc(C)n1CC1CC1` gave Pf Dd2 inh 2.8%.
`O=C(NC1CCN(c2cc(C(F)(F)F)ncn2)CC1)c1ccco1` gave Pf Dd2 inh inactive.
Screening CCc1ccccc1NC(=O)c1cc2c(=O)[nH]c(C)cn2n1 returned Pf Dd2 inh 13.7%.
COc1ccc2[nH]c3c(c2c1)CCNC31CCN(C(=O)c2cnn(C)c2)CC1 was read as Pf Dd2 inh 10.0%.
Screening O=S(=O)(c1ccccc1F)N1CCC(n2cnnc2C2CC2)CC1 returned Pf Dd2 inh inactive.
O=C(C1CCOC1)N1CCC2(CC1)NCCc1c2[nH]c2ccccc12 (stereo not drawn) was read as Pf Dd2 inh -23.4%.

High-throughput results as filed in PubChem.
